Our source for the Potency and activity change, negative = cytotoxic values is PubChem BioAssay (Tox21).

Where “and” joins values, the source holds several entries; their conditions need not be identical. Identical values can stand only once. Results filed as inconclusive are left out. Where a call stands in place of a potency, no number is given. Unmarked numbers belong to inactive results. Calls of active or inactive are those of the source. The call rests on the fitted dose curve; in most records, active means well fitted cell-killing curve with a large enough effect in the repeat runs; inconclusive means weak or mixed curves, or effect the other way; inactive means flat fitted curve, though single readings scatter.
Potency means the concentration at half of the fitted maximal effect.

The experiment can be described thus: qHTS RealTime-Glo MT Cell Viability Assay in HEK293 cells - 32 hour (AID 1224868). Further: nearly all actives have a fitted effect of over 50% in size. On activity change, negative = cytotoxic: top concentration of the series differs between compounds. Particulars: RealTime-Glo luminescence; series mostly up to 76.8 µM. An excerpt: National Center for Advancing Translational Sciences [NCATS]
NIH Chemical Genomics Center [NCGC]
U.S. Environmental Protection Agency [EPA]
National Institutes of Environmental Health Sciences [NIEHS]
National Toxicology Program [NTP]
U.S. Food and Drug Administration [FDA]
Measure of cell viability is critical in the cell-base assay. Analysis of cell viability is necessary for the characterization of cell responses to cytotoxic drugs and environmental stress. A RealTime-Glo MT Cell Viability Assay to monitor cell viability in real time of continues cell culture during 40 hours of compound treatment was used to screen Tox21 10K library compounds in Hek293 cells. The RealTime-Glo MT Cell Viability Assay is a nonlytic, homogeneous, bioluminescent method to measure cell viability in real time using a simple, plate-based method. The assay involves adding NanoLuc luciferase and a cell-permeant prosubstrate to cells in culture. Viable cells reduce the proprietary prosubstrate to generate a substrate for NanoLuc luciferase. This substrate diffuses from cells into the surrounding culture medium, where it is rapidly used by the NanoLuc Enzyme to produce a luminescent signal. The signal correlates with the number of viable cells, making the assay well suited for cytotoxicity studies.
Tox21 Assay Protocol Summary:
The mixture of Hek293 cell suspension and reagents were dispensed at 600cells/6 ul/well in 1536-well tissue culture treated black solid bottom plates using a Multidrop dispenser. After the assay plates were incubated at a 37 C/5% CO2 incubator for 5 hours, 23 nL of compounds dissolved in DMSO, positive and negative controls was transferred to the assay plate by a pintool work station. The plates were incubated at 37 C for 40 hours. The luminescence intensity were measured at 0h, 8h, 16h, 24h, 32h and 40h time points using ViewLux plate reader during compound treatment.
A general note: qHTS replaces the single test concentration by a dilution series.
Consider `O=c1cc(CO)occ1O`, for which the Potency entry was “inactive”.
For `O=C1CC2CC1C1CCCC21` (stereo not given), the Potency entry was “inactive”.
Take `CCCCCCCCCCCCCCCCC`: the Potency result is “inactive”.
For `CC(=O)c1ccccc1O`, the Potency result is “inactive”.
Still for that read-out and setting: next, `O=C1OC(=O)C2CCCCC12` (stereo not given): “inactive”; `COC(=O)[C@@H](N)Cc1ccc(O)c(O)c1`: “inactive”.
`CC(=O)OC/C=C(\C)CC/C=C(\C)CCC=C(C)C`: the Potency result is “inactive”.
As to `NC(CSCC(=O)O)C(=O)O` (stereo not given), the Potency result is “inactive”.
As to `N[C@H](C(=O)O)c1ccc(O)cc1`, the activity change, negative = cytotoxic is 3.67% [at 15.8 µM].
On to `COC(=O)CCSCCC(=O)OC`, for which the Potency entry was “inactive”.
On to `C[C@H](NC(CCc1ccccc1)C(=O)O)C(=O)N1CCC[C@H]1C(=O)O` (stereo not given in full), for which the Potency result was “inactive”.
Consider `C[C@](N)(Cc1ccc(O)cc1)C(=O)O`, for which the activity change, negative = cytotoxic was 1.02% [at 6.97 µM].
For the compound `NS(=O)(=O)c1cc(C(=O)NN2C[C@H]3[C@H]4CCC(C4)[C@H]3C2)ccc1Cl`, the Potency entry was “inactive”.
Still for that read-out and setting: for `N=C(N)c1ccc(OCCCOc2ccc(C(=N)N)cc2)cc1` the value was “inactive”; for `N[C@H]1CN(c2c(F)cc3c(=O)c(C(=O)O)cn(C4C[C@H]4F)c3c2Cl)CC12CC2` (stereo not given in full), “inactive”; for `C[C@@H]1CCN(C(=O)[C@H](CCCN=C(N)N)NS(=O)(=O)c2cccc3c2NC[C@H](C)C3)[C@@H](C(=O)O)C1`, “inactive”.
For `NS(=O)(=O)c1ccccc1Cl`, the Potency result was “inactive”.
The same measure, in the same setting: next, `CCCCOCCOCCOCc1cc2c(cc1CCC)OCO2`: “inactive”; `O=C1CCCCCCCCCCCN1`: “inactive”; `CN1CCN(c2cc3c(cc2F)c(=O)c(C(=O)O)cn3-c2ccc(F)cc2)CC1`: “inactive”.
Still for that read-out and setting: for `CC/C=C\CCOC(C)=O` the value was “inactive”; for `CCc1cccc2c(CCO)c[nH]c12`, “inactive”.
On to `C=C(C)C(=O)OCCCCCCCC(C)C`, for which the Potency result was “inactive”.
Still for that read-out and setting: next, `CC(C)(C)c1ccc(O)c(O)c1`: 20.2 µM (active) and 13.8 µM (active); `CN1CCCC1`: “inactive”.
Same read-out and setting: for `N=C(N)c1ccccc1` the value was “inactive”; for `O=C[C@H](O)[C@@H](O)[C@H](O)[C@H](O)CO`, “inactive”.
Take `CCSC(=O)N(CC(C)C)CC(C)C`: the Potency entry is “inactive”.
Turning to `O=C(O)CNC(=O)c1ccc([N+](=O)[O-])cc1`, the Potency entry is “inactive”.
For `O=C1NC(=O)[C@@]2(CCOc3ccc(F)cc32)N1`, the Potency result is “inactive”.
Same read-out and setting: for `CCCCCSCCCCC` the value was “inactive”; for `Cc1cc(O)cc2c1O[C@](C)(CCC[C@H](C)CCC[C@H](C)CCCC(C)C)CC2`, “inactive”.
Same read-out and setting: for `CCOC(=O)c1ccc(C)cc1` the value was “inactive”; for `C=C(C)CS(=O)(=O)O`, “inactive”.
Consider `OC(CCN1CCCCC1)(c1ccccc1)C1CC2C=CC1C2` (stereo not given), for which the Potency entry was “inactive”.
`CCCC(=O)O[C@]1(C(=O)CO)CC[C@H]2[C@@H]3CCC4=CC(=O)CC[C@]4(C)[C@H]3[C@@H](O)C[C@@]21C`: the Potency result was “inactive”.
Same read-out and setting: for `COC(=O)c1cc(C(=O)OC)cc(S(=O)(=O)O)c1` the value was “inactive”; for `Oc1ccc(C2CNCCc3c2cc(O)c(O)c3Cl)cc1` (stereo not given), “inactive”; for `N#Cc1ccc(C2CCCc3cncn32)cc1` (stereo not given), “inactive”.
As for `CC(C)(O)C(=O)c1ccccc1`, the Potency result is “inactive”.
